Several values for one entry are separate records, joined by “and”; a condition that tells them apart may be missing. Equal values may be shown once. Inconclusive results are not listed. Some structures have more than one record in an assay (separate samples or runs), and their calls can disagree. Activity calls are given as the source filed them. Rule for the calls, unless noted: active = hit-call score of the fitted dose curve at least 0.9, where 1 is the maximum; inconclusive = response in the unintended direction; inactive = score below 0.9.
Assays:
[1] = ATG_TAL_CIS: Attagene CIS-FACTORIAL HepG2 Assay for human TAL Basal Promoter (AID 2282966; active = hit-call score of the fitted dose curve at least 0.9, where 1 is the maximum; inactive = score below 0.9;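 note: background control endpoint measuring basal TAL promoter reporter mRNA not a specific factor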); settings: HepG2 Attagene cis-factorial TAL promoter reporter; actives raise or lower the signal
Summary of the method: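 Fluorescence of labelled reporter cDNA fragments, resolved by capillary electrophoresis, gave the readout. Human HepG2 liver cells carried transiently transfected cis-element reporter units and were treated for 24 hours; activity was fitted bidirectionally against DMSO.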

[2] = ATG_TGFb_CIS: Attagene CIS-FACTORIAL HepG2 Assay for human Transforming Growth Factor (TGF) (AID 2282967; active = hit-call score of the fitted dose curve at least 0.9, where 1 is the maximum; inactive = score below 0.9); settings: HepG2 Attagene CIS TGFb reporter, mRNA transcription; actives raise or lower the signal
Summary of the method: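 Transient MRTU transfection of HepG2 (FuGene 6). Dose 24 h. TriZol RNA, oligo(dT) RT, PCR, 6-FAM primer extension, HpaI cut, CE. Bidirectional fit, DMSO = baseline.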

[3] = ATG_VDRE_CIS: Attagene CIS-FACTORIAL HepG2 Assay for human Vitamin D Receptor Element (VDRE) (AID 2282968; active = hit-call score of the fitted dose curve at least 0.9, where 1 is the maximum; inactive = score below 0.9); settings: HepG2 VDRE cis-reporter transcription, actives raise or lower the signal
Summary of the method: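 HepG2 cells transiently transfected with cis-element reporter units, dosed 24 h; reporter mRNA measured by RT-PCR, 6-FAM labeling, HpaI digestion and capillary electrophoresis. Activity fitted bidirectionally against DMSO baseline.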

[4] = target: Nuclear receptor subfamily 1 group I member 3 (Homo sapiens) (UniProt Q14994); test: ATG_CAR_TRANS: Attagene TRANS-FACTORIAL HepG2 Assay for human Constitutive Androstane Receptor (CAR) (AID 2282969); settings: HepG2 Attagene TRANS-FACTORIAL CAR reporter;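 note: activators raise reporter mRNA above DMSO so AC50 marks induction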
Summary of the method: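 HepG2 cells transiently transfected with multiplexed GAL4-UAS reporter units expressing chimeric NR-Gal4 proteins; compound exposure 24 h. Reporter mRNA measured by RT-PCR, 6-FAM labelling, HpaI digestion and capillary electrophoresis; gain-of-signal fitted against DMSO baseline.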

[5] = ATG_M_19_TRANS: Attagene TRANS-FACTORIAL HepG2 Assay for M19 Transcription Factor (Internal Marker) (AID 2282974); settings: HepG2 Attagene TRANS-FACTORIAL M19 internal marker reporter
Summary of the method: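 Using RT-PCR and capillary electrophoresis, reporter mRNA from transiently transfected human HepG2 cells was quantified following 24 h exposure; activity was fitted in the positive direction against DMSO.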

[6] = ATG_GAL4_TRANS: Attagene TRANS-FACTORIAL HepG2 Assay for GAL4 (Internal Marker) (AID 2282976); settings: HepG2 Attagene TRANS GAL4 internal marker reporter
Summary of the method: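 First, HepG2 cells were transfected with reporter units under GAL4-UAS control. Next, they were treated with chemical for 24 h. Finally, RNA was reverse-transcribed, PCR-amplified, FAM-labelled and resolved by capillary electrophoresis, with induction scored against DMSO.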

[7] = target: Glucocorticoid receptor (Homo sapiens) (UniProt P04150); test: ATG_GR_TRANS: Attagene TRANS-FACTORIAL HepG2 Assay for human Glucocorticoid Receptor (GR) (AID 2282978); settings: HepG2 Attagene TRANS GR reporter, mRNA transcription;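 note: activators score as hits since higher reporter transcript over DMSO is fitted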
Summary of the method: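 Exogenous NR-GAL4 fusion activity was assessed through induced GAL4-UAS reporter transcripts in transfected human HepG2 cells, quantified after 24 h by RT-PCR and fluorescent capillary electrophoresis with DMSO as baseline.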

[8] = target: Oxysterols receptor LXR-beta (Homo sapiens) (UniProt P55055); test: ATG_LXRb_TRANS: Attagene TRANS-FACTORIAL HepG2 Assay for human Liver X Receptor beta (LXRb) (AID 2282981); settings: HepG2 Attagene TRANS GAL4-LXRb reporter, mRNA
Summary of the method: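 HepG2 cells transiently transfected with multiple reporter transcription units carrying chimeric NR-Gal4 proteins acting on GAL4-UAS reporters; compound exposure 24 h. Reporter mRNA quantified by RT-PCR, 6-FAM labelling, HpaI digestion and capillary electrophoresis; gain of signal versus DMSO.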

[9] = target: Hepatocyte nuclear factor 4-alpha (Homo sapiens) (UniProt P41235); test: ATG_HNF4a_TRANS: Attagene TRANS-FACTORIAL HepG2 Assay for human Hepatocyte Nuclear Factor 4 alpha (HNF4a) (AID 2282982); settings: HepG2 HNF4a transactivation reporter, mRNA readout
Summary of the method: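 HepG2 cells transiently transfected with multiplexed GAL4-UAS reporter units responsive to chimeric NR-GAL4 proteins; compound exposure 24 h. Reporter mRNA quantified by RT-PCR, 6-FAM labelling, HpaI digestion and capillary electrophoresis; gain of signal versus DMSO baseline.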

[10] = ATG_M_06_TRANS: Attagene TRANS-FACTORIAL HepG2 Assay for M06 Transcription Factor (Internal Marker) (AID 2282983); settings: HepG2 Attagene TRANS M06 internal marker reporter;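 note: reporter transcript level by RT-PCR then capillary electrophoresis fluorescence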
Summary of the method: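 Transfect HepG2 with MRTUs → dose compounds 24 h → isolate RNA, oligo(dT) RT → PCR with reporter primers → 6-FAM primer extension → HpaI digest → CE fragment analysis. Positive direction vs DMSO.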

[11] = ATG_M_32_TRANS: Attagene TRANS-FACTORIAL HepG2 Assay for M32 Transcription Factor (Internal Marker) (AID 2282984); settings: HepG2 Attagene TRANS M32 internal marker reporter;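 note: transcript level of a background control reporter unit measured by RT-PCR and capillary electrophoresis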
Summary of the method: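 HepG2 cells transiently transfected with multiple GAL4-UAS reporter transcription units, dosed for 24 hours; reporter mRNA quantified by RT-PCR, 6-FAM primer extension, HpaI digestion and capillary electrophoresis. Gain-of-signal fitted versus DMSO baseline; internal background-control marker.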

[12] = target: Nuclear receptor subfamily 4 group A member 2 (Homo sapiens) (UniProt P43354); test: ATG_NURR1_TRANS: Attagene TRANS-FACTORIAL HepG2 Assay for human Nuclear Receptor Related Protein 1 (NURR1) (AID 2282985); settings: HepG2 Attagene TRANS reporter, mRNA readout
Summary of the method: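 HepG2 cells transiently transfected with GAL4-UAS reporter units and chimeric NR-Gal4 constructs; chemical exposure 24 h. Reporter mRNA quantified by RT-PCR, fluorescent labelling and capillary electrophoresis; gain of signal fitted relative to DMSO baseline.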

[13] = target: Transcriptional activator Myb (Homo sapiens) (UniProt P10242); test: ATG_Myb_CIS: Attagene CIS-FACTORIAL HepG2 Assay for human Myeloblastosis (Myb) Proto-Oncogene Transcription Factor (AID 2282986; active = hit-call score of the fitted dose curve at least 0.9, where 1 is the maximum; inactive = score below 0.9); settings: HepG2 Attagene CIS-FACTORIAL Myb reporter transcription; actives raise or lower the signal
Summary of the method: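 In this HepG2 transient-transfection format, cis-regulated reporter mRNA is quantified 24 h post-dosing by RT-PCR with capillary electrophoresis, fitted bidirectionally to DMSO baseline.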

[14] = target: Estrogen receptor (Homo sapiens) (UniProt P03372); test: ATG_ERa_TRANS: Attagene TRANS-FACTORIAL HepG2 Assay for human Estrogen Receptor alpha (ERa) (AID 2282970); settings: HepG2 Attagene TRANS ERa GAL4 reporter, mRNA
Summary of the method: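 Human liver HepG2, transient transfection of multiple GAL4-UAS reporter units; TRANS format (exogenous NR-Gal4 chimera). 24 h dosing. Readout: reporter mRNA, RT-PCR, 6-FAM primer extension, HpaI digest, capillary electrophoresis. Positive direction vs DMSO.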

[15] = target: Steroid hormone receptor ERR1 (Homo sapiens) (UniProt P11474); test: ATG_ERRa_TRANS: Attagene TRANS-FACTORIAL HepG2 Assay for human Estrogen-Related Receptor alpha (ERRa) (AID 2282971); settings: HepG2 Attagene TRANS reporter, ERRa transactivation
Summary of the method: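 Reporter transcript induction was quantified by RT-PCR and capillary electrophoresis of FAM-labelled, HpaI-cut products after 24 h treatment of HepG2 cells carrying transiently transfected GAL4-UAS reporter units and an exogenous ERRa-Gal4 fusion; activity scored as increase over DMSO.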

[16] = target: X-box-binding protein 1 (Homo sapiens) (UniProt P17861); test: ATG_Xbp1_CIS: Attagene CIS-FACTORIAL HepG2 Assay for human X-box Binding Protein 1 (XBP1) (AID 2282972; active = hit-call score of the fitted dose curve at least 0.9, where 1 is the maximum; inactive = score below 0.9); settings: HepG2 XBP1 cis-element reporter, Attagene multiplex; actives raise or lower the signal
Summary of the method: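 Fluorescence-labelled cDNA fragments from reporter transcripts, separated by capillary electrophoresis, give the signal. Source: HepG2 cells transfected with promoter-driven reporter units, harvested 24 h post-dose. DMSO served as reference for bidirectional curve fitting.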

[17] = target: Androgen receptor (Homo sapiens) (UniProt P10275); test: ATG_AR_TRANS: Attagene TRANS-FACTORIAL HepG2 Assay for human Androgen Receptor (AR) (AID 2282973); settings: HepG2 Attagene TRANS-FACTORIAL AR reporter transcription
Summary of the method: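 Steps: transfect HepG2 with multiple GAL4-UAS reporter transcription units (TRANS format, exogenous NR-Gal4 protein); dose 24 h; isolate RNA, reverse-transcribe, PCR-amplify, FAM-label, HpaI-digest; resolve by capillary electrophoresis. Positive direction vs DMSO.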

[18] = target: Estrogen-related receptor gamma (Homo sapiens) (UniProt P62508); test: ATG_ERRg_TRANS: Attagene TRANS-FACTORIAL HepG2 Assay for human Estrogen-Related Receptor gamma (ERRg) (AID 2282977); settings: HepG2 Attagene TRANS reporter, ERRg transactivation;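 note: hits increase reporter signal over DMSO so potencies reflect activators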
Summary of the method: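 Transient HepG2 transfectants, 24 h compound exposure, GAL4-UAS reporter mRNA by RT-PCR/6-FAM labelling/capillary electrophoresis; positive direction vs DMSO.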

[19] = target: Bile acid receptor (Homo sapiens) (UniProt Q96RI1); test: ATG_FXR_TRANS: Attagene TRANS-FACTORIAL HepG2 Assay for Farnesoid X Receptor (FXR) (AID 2282979); settings: HepG2 Attagene TRANS FXR-GAL4 reporter transcription;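 note: hits raise reporter mRNA above DMSO so AC50 marks FXR activation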
Summary of the method: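 Transient transfection of HepG2 with multiplexed GAL4-UAS reporter units; exogenous FXR-GAL4 chimera. Dose 24 h → TriZol RNA → oligo(dT) RT → PCR, 6-FAM primer extension, HpaI cut → CE. Gain vs DMSO.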

Chain of Androgen receptor (Homo sapiens) (P10275 whole entry, looked up, the tested form may be a part): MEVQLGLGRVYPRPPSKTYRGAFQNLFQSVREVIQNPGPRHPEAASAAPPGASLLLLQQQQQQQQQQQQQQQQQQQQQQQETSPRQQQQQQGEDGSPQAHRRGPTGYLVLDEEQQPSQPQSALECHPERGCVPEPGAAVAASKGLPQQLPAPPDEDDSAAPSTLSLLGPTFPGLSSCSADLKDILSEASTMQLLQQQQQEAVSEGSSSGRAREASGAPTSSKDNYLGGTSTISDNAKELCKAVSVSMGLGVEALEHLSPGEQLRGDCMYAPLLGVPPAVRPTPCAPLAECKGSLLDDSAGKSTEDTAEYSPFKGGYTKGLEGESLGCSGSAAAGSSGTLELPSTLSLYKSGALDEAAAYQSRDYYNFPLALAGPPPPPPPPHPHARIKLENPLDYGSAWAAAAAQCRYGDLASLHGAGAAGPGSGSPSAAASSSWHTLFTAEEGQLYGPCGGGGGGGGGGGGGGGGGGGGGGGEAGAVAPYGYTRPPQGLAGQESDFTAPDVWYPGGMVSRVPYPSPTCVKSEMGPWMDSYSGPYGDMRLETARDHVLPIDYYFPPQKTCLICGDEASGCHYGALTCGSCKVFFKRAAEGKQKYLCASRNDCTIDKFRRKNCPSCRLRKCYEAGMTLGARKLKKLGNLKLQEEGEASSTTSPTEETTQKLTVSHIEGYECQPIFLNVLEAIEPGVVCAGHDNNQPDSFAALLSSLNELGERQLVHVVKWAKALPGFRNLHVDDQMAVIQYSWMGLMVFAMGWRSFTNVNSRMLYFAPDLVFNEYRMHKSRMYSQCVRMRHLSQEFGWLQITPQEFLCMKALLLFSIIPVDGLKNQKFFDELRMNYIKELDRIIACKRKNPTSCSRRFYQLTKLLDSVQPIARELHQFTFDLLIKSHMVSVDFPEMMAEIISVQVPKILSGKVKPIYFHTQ
Chain of Bile acid receptor (Homo sapiens) (Q96RI1 whole entry, looked up, the tested form may be a part): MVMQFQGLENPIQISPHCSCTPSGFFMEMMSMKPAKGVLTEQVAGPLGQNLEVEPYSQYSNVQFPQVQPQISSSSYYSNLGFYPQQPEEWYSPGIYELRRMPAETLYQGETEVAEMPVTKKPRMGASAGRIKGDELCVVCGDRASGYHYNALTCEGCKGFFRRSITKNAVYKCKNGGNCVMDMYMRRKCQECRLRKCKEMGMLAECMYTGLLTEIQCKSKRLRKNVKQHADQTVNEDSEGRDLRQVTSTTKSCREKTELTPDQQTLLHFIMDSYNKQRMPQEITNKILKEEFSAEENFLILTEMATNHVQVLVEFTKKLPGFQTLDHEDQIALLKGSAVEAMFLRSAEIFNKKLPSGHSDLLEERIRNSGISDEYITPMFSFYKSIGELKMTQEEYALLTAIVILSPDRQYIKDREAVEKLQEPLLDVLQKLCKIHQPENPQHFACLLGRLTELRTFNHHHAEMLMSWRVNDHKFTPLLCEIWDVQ
Chain of Nuclear receptor subfamily 1 group I member 3 (Homo sapiens) (Q14994 whole entry, looked up, the tested form may be a part): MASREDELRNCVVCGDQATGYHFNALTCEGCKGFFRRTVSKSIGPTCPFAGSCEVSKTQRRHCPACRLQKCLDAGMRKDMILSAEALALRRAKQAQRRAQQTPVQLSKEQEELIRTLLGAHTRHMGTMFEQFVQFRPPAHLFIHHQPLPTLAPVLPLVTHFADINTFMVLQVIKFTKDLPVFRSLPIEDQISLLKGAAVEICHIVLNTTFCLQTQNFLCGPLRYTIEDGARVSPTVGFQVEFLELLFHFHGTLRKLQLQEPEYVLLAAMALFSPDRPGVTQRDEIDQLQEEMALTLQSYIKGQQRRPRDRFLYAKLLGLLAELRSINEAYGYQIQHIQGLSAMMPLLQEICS
Chain of Glucocorticoid receptor (Homo sapiens) (P04150 whole entry, looked up, the tested form may be a part): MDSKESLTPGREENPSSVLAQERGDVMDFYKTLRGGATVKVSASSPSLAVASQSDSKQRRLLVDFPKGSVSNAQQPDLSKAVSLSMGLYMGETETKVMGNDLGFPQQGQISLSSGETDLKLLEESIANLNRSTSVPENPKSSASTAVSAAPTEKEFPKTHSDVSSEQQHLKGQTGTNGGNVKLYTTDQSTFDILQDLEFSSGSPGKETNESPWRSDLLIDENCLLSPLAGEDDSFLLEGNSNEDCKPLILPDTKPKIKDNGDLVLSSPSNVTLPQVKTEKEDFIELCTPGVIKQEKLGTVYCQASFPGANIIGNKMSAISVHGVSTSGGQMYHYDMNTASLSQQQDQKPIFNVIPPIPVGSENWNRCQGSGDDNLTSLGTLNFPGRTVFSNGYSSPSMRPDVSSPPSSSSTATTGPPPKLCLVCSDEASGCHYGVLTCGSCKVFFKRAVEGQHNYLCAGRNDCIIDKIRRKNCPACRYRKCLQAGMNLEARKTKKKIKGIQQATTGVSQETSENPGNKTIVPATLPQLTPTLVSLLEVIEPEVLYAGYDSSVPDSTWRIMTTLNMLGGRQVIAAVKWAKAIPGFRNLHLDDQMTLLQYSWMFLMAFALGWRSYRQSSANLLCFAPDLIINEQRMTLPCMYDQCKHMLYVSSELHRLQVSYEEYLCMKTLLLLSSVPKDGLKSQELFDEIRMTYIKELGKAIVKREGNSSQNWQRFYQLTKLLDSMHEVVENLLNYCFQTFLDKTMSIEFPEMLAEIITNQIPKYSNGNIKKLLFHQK
Chain of X-box-binding protein 1 (Homo sapiens) (P17861 whole entry, looked up, the tested form may be a part): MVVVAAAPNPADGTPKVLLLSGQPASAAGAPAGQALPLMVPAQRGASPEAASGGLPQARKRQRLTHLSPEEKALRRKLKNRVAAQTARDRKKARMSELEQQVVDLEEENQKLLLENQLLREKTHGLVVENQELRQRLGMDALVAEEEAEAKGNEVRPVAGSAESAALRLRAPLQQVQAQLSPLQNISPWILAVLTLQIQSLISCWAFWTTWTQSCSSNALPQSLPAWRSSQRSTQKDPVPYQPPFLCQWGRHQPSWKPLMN
Chain of Estrogen receptor (Homo sapiens) (P03372 whole entry, looked up, the tested form may be a part): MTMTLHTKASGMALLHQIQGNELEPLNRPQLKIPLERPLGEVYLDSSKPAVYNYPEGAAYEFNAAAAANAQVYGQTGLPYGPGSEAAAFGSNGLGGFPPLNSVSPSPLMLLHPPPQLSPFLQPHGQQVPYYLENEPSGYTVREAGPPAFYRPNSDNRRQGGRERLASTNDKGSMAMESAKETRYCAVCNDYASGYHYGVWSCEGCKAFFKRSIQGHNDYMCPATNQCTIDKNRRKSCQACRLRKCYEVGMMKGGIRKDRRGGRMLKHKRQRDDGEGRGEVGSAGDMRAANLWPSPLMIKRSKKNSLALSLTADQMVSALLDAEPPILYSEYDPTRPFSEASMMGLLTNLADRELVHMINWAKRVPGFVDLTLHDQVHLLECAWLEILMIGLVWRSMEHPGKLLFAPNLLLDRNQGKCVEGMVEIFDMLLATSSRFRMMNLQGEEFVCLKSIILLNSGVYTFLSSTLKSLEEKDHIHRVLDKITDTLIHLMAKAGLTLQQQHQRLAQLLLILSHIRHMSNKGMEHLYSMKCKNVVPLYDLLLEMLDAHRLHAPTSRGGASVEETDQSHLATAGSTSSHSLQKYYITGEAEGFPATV
Chain of Transcriptional activator Myb (Homo sapiens) (P10242 whole entry, looked up): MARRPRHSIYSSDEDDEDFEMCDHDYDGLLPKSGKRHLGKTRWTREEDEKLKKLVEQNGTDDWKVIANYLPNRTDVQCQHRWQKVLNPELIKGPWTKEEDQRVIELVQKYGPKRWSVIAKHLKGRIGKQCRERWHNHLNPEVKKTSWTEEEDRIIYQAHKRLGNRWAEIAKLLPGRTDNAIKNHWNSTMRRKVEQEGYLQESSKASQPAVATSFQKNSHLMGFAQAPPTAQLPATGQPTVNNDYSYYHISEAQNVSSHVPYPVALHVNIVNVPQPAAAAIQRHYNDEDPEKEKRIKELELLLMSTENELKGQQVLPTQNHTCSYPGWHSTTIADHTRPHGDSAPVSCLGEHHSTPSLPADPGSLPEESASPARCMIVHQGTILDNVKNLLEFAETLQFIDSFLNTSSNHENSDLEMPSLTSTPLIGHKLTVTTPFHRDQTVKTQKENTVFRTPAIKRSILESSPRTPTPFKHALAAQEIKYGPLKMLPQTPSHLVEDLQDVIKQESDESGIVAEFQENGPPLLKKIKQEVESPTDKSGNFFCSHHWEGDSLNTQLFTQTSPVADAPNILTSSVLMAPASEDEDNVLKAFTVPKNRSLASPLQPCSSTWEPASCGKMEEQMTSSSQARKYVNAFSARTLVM
Chain of Oxysterols receptor LXR-beta (Homo sapiens) (P55055 whole entry, looked up, the tested form may be a part): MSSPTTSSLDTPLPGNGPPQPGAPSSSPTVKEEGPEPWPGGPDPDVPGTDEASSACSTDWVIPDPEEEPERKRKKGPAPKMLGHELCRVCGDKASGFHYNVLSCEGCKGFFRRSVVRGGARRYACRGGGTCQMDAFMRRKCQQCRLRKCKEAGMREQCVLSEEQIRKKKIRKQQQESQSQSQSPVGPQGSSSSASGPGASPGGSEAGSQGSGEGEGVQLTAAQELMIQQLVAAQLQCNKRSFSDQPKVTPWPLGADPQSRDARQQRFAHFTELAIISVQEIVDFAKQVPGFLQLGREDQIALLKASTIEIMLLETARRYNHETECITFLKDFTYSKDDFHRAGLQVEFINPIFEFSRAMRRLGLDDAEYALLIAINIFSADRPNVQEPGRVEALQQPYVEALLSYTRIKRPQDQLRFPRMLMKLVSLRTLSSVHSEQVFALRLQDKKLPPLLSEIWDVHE
Chain of Hepatocyte nuclear factor 4-alpha (Homo sapiens) (P41235 whole entry, looked up, the tested form may be a part): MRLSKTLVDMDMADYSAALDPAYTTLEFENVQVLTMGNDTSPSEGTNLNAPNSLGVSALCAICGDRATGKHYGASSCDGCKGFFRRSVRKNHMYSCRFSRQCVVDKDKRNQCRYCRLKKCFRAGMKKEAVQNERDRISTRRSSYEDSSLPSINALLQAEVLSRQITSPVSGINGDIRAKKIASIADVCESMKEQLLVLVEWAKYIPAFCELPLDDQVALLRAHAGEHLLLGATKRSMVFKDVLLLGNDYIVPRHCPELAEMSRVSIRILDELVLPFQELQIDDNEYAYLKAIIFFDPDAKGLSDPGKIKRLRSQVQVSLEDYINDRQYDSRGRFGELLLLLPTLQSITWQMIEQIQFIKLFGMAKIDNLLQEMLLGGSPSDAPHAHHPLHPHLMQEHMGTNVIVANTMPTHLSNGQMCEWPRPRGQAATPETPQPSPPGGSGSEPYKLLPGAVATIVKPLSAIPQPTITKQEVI

CC(C)(O)C(=O)Nc1ccc([N+](=O)[O-])c(C(F)(F)F)c1
outcome [1]: inactive | outcome [2]: inactive | AC50 [3]: 31.2 µM (active) | outcome [3]: inactive | outcome [14]: inactive | outcome [15]: inactive | AC50 [16]: 54.9 µM (active) | outcome [16]: inactive | outcome [17]: inactive | outcome [5]: inactive | outcome [18]: inactive | outcome [8]: inactive | outcome [9]: inactive | outcome [10]: inactive | outcome [11]: inactive | outcome [12]: inactive | outcome [13]: inactive

CC(C)(c1ccccc1)c1ccc(O)cc1
outcome [1]: inactive | outcome [2]: inactive | AC50 [3]: 2.17 µM (active) and 21.3 µM (active) and 10.6 µM (active) | outcome [3]: inactive | outcome [4]: inactive | AC50 [14]: 277 nM (active) [middle of 4 runs] | outcome [5]: inactive | outcome [6]: inactive | outcome [7]: inactive | AC50 [19]: 48.9 µM (active) | outcome [19]: inactive | outcome [8]: inactive | outcome [10]: inactive | outcome [11]: inactive | outcome [12]: inactive | AC50 [13]: 51.8 µM (active) | outcome [13]: inactive

Reference: PubChem BioAssay (EPA / NIEHS)
